This note sets out measurements from PubChem BioAssay (NCI).

Each structure is given as a SMILES string. About 79,000 compounds went through this panel and 15% of them were active in at least one assay; those are over-represented in the sample as a whole. Unmarked numbers belong to inactive results. Activity calls are given as the source filed them. Rule as the data show it: active = growth inhibition above about 70%; inactive = the rest.

One assay can be described thus: NCI Yeast Anticancer Drug Screen. Data for the sgs1 mgt1 strain (AID 161).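 Also: 0% = growth of cultures given vehicle only.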 The settings on record: S. cerevisiae sgs1 mgt1 strain, at 50.0 µM, active compounds read high. Summed up: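 Growth of a repair-deficient yeast mutant was monitored after compound treatment and expressed as inhibition relative to vehicle-treated cultures.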
For `O=S1(=O)CS/C(=N/C(=S)N(Cc2ccccc2)Cc2ccccc2)N1c1ccccc1`, the growth inhibition was 35.1%.

On to `O=C(OC1OC(COCc2ccccc2)C(OCc2ccccc2)C1OCc1ccccc1)c1ccc([N+](=O)[O-])cc1` (stereo not given), for which the growth inhibition was 16.2%.

Regarding `O=c1cc(-c2ccccc2)oc2c(N=Nc3ccccc3)ccc(O)c12`, the growth inhibition was 22.9%.

`C=CCNc1ccc(Cl)cc1Cl`: the growth inhibition is -21.9%.

Take `O=C(CCc1ccc(O)c(O)c1)NCCc1cc(OCc2ccccc2)cc(OCc2ccccc2)c1`: the growth inhibition is 83.2% (active).

Take `CN(C)c1nc2ccc(Cl)cc2c(=O)[nH]1`: the growth inhibition is -14%.

Consider `Cc1ccc(S(=O)(=O)OC(c2ccc(C(OS(=O)(=O)c3ccc(C)cc3)(C(F)(F)F)C(F)(F)F)cc2)(C(F)(F)F)C(F)(F)F)cc1`, for which the growth inhibition is -17.8%.

Turning to `CC/C(=C\c1ccc(OC)cc1)c1ccc(OC)cc1`, the growth inhibition was 7.05%.

On to `CC(=O)C1(c2ccccc2)C(C)(C)C(C)(C)C(=O)C(C)(C)C1(C)C`, for which the growth inhibition is 15.4%.

With `CCOC(=O)NC(=O)c1cn(C2CCCCC2)c(=O)[nH]c1=O`, the growth inhibition is -5.9%.

For the compound `Cc1ccc(N(C(=O)Nc2ccccc2)C2=NCC(C)S2)cc1C` (stereo not given), the growth inhibition was -37.4%.

Take `N#Cc1c(N)[n+]([O-])c2c([n+]1[O-])CCCC2`: the growth inhibition is 7%.

With `CC(C)(C)C(=O)CC(=O)C(C)(C)C.[Cu]`, the growth inhibition was -4.2%.

Regarding `CC(=O)OCC(CO)(CO)COC(C)=O`, the growth inhibition was -16.2%.

On to `CC(C)CN(CC(C)C)C(=O)c1ccc([N+](=O)[O-])cc1`, for which the growth inhibition was 16.9%.

For `ON(Cc1ccccc1)Cc1ccccc1`, the growth inhibition is 12.9%.

In the case of `COC(=O)c1c2c(cc3c1CC1(Cc4cc5c(cc4C1)CCCC5)C3)CCCC2`, the growth inhibition was -21.9%.

With `N#C/C(=C\C=C\c1ccccc1)C(N)=O`, the growth inhibition is -27.4%.

For `COC(=O)C(=O)C(C(=O)C(=O)Nc1cccc([N+](=O)[O-])c1)c1nc2ccc(Cl)cc2[nH]c1=O` (stereo not given), the growth inhibition was 14.2%.

Consider `O=C1C2C=CC(n3[nH]c(=O)n(Cc4ccccc4)c3=O)CC2C(=O)N1c1ccc(Br)cc1` (stereo not given), for which the growth inhibition was 3.1%.

With `CC1=NC2c3c(-c4ccc(Cl)cc4)cn(-c4ccc(C)cc4)c3N=CN2N1` (stereo not given), the growth inhibition is -16.6%.

Consider `CC1CN=C(N(C(=O)Nc2ccc(Cl)cc2)c2cccc(Cl)c2)S1` (stereo not given), for which the growth inhibition is -50.1%.

For the compound `O=C(O)CCCCC1CCCC1`, the growth inhibition is 12.2%.

For the compound `O=C(O)c1ccc(Cl)cc1C(=O)c1ccc(Cl)cc1`, the growth inhibition was -2.55%.

For `CCOC(=O)CC[C@@H](NC(=O)c1ccc(NCc2ccc3nc(OC)c(OC)nc3c2)cc1)C(=O)OCC`, the growth inhibition is -4.15%.

In the case of `Nc1nc(N)nc(-c2ccccc2NC(=O)c2ccccc2N)n1`, the growth inhibition was -0.25%.

As to `O=C(O)c1c2ccccc2nc2c1sc1ccccc12`, the growth inhibition was -3.05%.

For `CS(=O)(=O)OC12CC3CC(CC(C3)C1)C2`, the growth inhibition is -11.8%.

As for `O=C(Nc1ccc([N+](=O)[O-])cc1)c1ccc(Cl)cc1`, the growth inhibition was -1.35%.

With `CC(C)c1ccc2c(c1)CCC1C2(C)CCCC1(C)C(O)c1ccccc1` (stereo not given), the growth inhibition was 8.6%.

Consider `Nc1c(C(=O)O)cccc1C(=O)O`, for which the growth inhibition was -11.7%.

With `CCC1(CC)C(=O)NN(C(=O)c2ccccc2)C1=O`, the growth inhibition is 28.4%.

Consider `C#CCN(C(=O)C(F)(F)F)C(/C=C\C(=O)OC)(C(=O)OCC)C(=O)OCC`, for which the growth inhibition was -0.45%.

Turning to `CCC(=O)C(CC)c1ccccc1` (stereo not given), the growth inhibition is -4.8%.

Regarding `O=C(CCn1ccnc1[N+](=O)[O-])NCCCn1ccnc1[N+](=O)[O-]`, the growth inhibition is -42.4%.

Regarding `CC1(C)OC2OC(C3CC3)C(O)C2O1` (stereo not given), the growth inhibition was 3%.

As to `COc1ccc(NC(=O)N(C)Cc2ccccc2Cl)cc1`, the growth inhibition was 1.9%.

With `[N-]=[N+]=CC(=O)CCN1C(=O)c2ccccc2C1=O`, the growth inhibition is -4.75%.

For `CSc1ccc(NC(=O)Nc2ccccc2C(F)(F)F)cc1`, the growth inhibition is 18.4%.

Take `CCOC(OCC)C(C)(C)OC=O`: the growth inhibition is -7.7%.

The next assay in a line: NCI Yeast Anticancer Drug Screen. Data for the cln2 rad14 strain (AID 165).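 Also: 0% = growth equal to vehicle treated cultures.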 The settings on record: S. cerevisiae cln2 rad14 strain, at 50.0 µM, active compounds read high. Summed up: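 Strain: cln2 rad14 yeast, altered in cell cycle control and DNA damage repair. Read-out: growth inhibition vs vehicle.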
In the case of `O=S1(=O)CS/C(=N/C(=S)N(Cc2ccccc2)Cc2ccccc2)N1c1ccccc1`, the growth inhibition was 24.8%.

Take `O=C(OC1OC(COCc2ccccc2)C(OCc2ccccc2)C1OCc1ccccc1)c1ccc([N+](=O)[O-])cc1` (stereo not given): the growth inhibition is -26.1%.

With `O=c1cc(-c2ccccc2)oc2c(N=Nc3ccccc3)ccc(O)c12`, the growth inhibition is 25.4%.

For the compound `C=CCNc1ccc(Cl)cc1Cl`, the growth inhibition is -54.4%.

`O=C(CCc1ccc(O)c(O)c1)NCCc1cc(OCc2ccccc2)cc(OCc2ccccc2)c1`: the growth inhibition is 87.5% (active).

For the compound `CN(C)c1nc2ccc(Cl)cc2c(=O)[nH]1`, the growth inhibition is 3.55%.

For `Cc1ccc(S(=O)(=O)OC(c2ccc(C(OS(=O)(=O)c3ccc(C)cc3)(C(F)(F)F)C(F)(F)F)cc2)(C(F)(F)F)C(F)(F)F)cc1`, the growth inhibition is 10.8%.

In the case of `CC/C(=C\c1ccc(OC)cc1)c1ccc(OC)cc1`, the growth inhibition is 4.75%.

For `CC(=O)C1(c2ccccc2)C(C)(C)C(C)(C)C(=O)C(C)(C)C1(C)C`, the growth inhibition is 16.9%.

As for `CCOC(=O)NC(=O)c1cn(C2CCCCC2)c(=O)[nH]c1=O`, the growth inhibition is 21.9%.

In the case of `Cc1ccc(N(C(=O)Nc2ccccc2)C2=NCC(C)S2)cc1C` (stereo not given), the growth inhibition was 2.5%.

Take `N#Cc1c(N)[n+]([O-])c2c([n+]1[O-])CCCC2`: the growth inhibition was -43.2%.

Turning to `CC(C)(C)C(=O)CC(=O)C(C)(C)C.[Cu]`, the growth inhibition is -56.6%.

With `CC(=O)OCC(CO)(CO)COC(C)=O`, the growth inhibition is 7.45%.

Turning to `CC(C)CN(CC(C)C)C(=O)c1ccc([N+](=O)[O-])cc1`, the growth inhibition is -26.2%.

On to `ON(Cc1ccccc1)Cc1ccccc1`, for which the growth inhibition is 12.8%.

With `COC(=O)c1c2c(cc3c1CC1(Cc4cc5c(cc4C1)CCCC5)C3)CCCC2`, the growth inhibition was 12.3%.

In the case of `N#C/C(=C\C=C\c1ccccc1)C(N)=O`, the growth inhibition is -7.45%.

Consider `COC(=O)C(=O)C(C(=O)C(=O)Nc1cccc([N+](=O)[O-])c1)c1nc2ccc(Cl)cc2[nH]c1=O` (stereo not given), for which the growth inhibition was -19.1%.

As to `O=C1C2C=CC(n3[nH]c(=O)n(Cc4ccccc4)c3=O)CC2C(=O)N1c1ccc(Br)cc1` (stereo not given), the growth inhibition was -30.4%.

As to `CC1=NC2c3c(-c4ccc(Cl)cc4)cn(-c4ccc(C)cc4)c3N=CN2N1` (stereo not given), the growth inhibition is 15.8%.

Consider `CC1CN=C(N(C(=O)Nc2ccc(Cl)cc2)c2cccc(Cl)c2)S1` (stereo not given), for which the growth inhibition was -8.75%.

Regarding `O=C(O)CCCCC1CCCC1`, the growth inhibition is 5.25%.

As for `O=C(O)c1ccc(Cl)cc1C(=O)c1ccc(Cl)cc1`, the growth inhibition was -42.9%.

Consider `CCOC(=O)CC[C@@H](NC(=O)c1ccc(NCc2ccc3nc(OC)c(OC)nc3c2)cc1)C(=O)OCC`, for which the growth inhibition was -9.55%.

On to `Nc1nc(N)nc(-c2ccccc2NC(=O)c2ccccc2N)n1`, for which the growth inhibition is 8.5%.

With `O=C(O)c1c2ccccc2nc2c1sc1ccccc12`, the growth inhibition is -63.6%.

In the case of `CS(=O)(=O)OC12CC3CC(CC(C3)C1)C2`, the growth inhibition is -26.5%.

For `O=C(Nc1ccc([N+](=O)[O-])cc1)c1ccc(Cl)cc1`, the growth inhibition is -50.5%.

As to `CC(C)c1ccc2c(c1)CCC1C2(C)CCCC1(C)C(O)c1ccccc1` (stereo not given), the growth inhibition is -17.1%.

Take `Nc1c(C(=O)O)cccc1C(=O)O`: the growth inhibition was 0.55%.

With `CCC1(CC)C(=O)NN(C(=O)c2ccccc2)C1=O`, the growth inhibition is 13.6%.

For the compound `C#CCN(C(=O)C(F)(F)F)C(/C=C\C(=O)OC)(C(=O)OCC)C(=O)OCC`, the growth inhibition is -4.5%.

Take `CCC(=O)C(CC)c1ccccc1` (stereo not given): the growth inhibition was 2.2%.

Consider `O=C(CCn1ccnc1[N+](=O)[O-])NCCCn1ccnc1[N+](=O)[O-]`, for which the growth inhibition was -1%.

For the compound `CC1(C)OC2OC(C3CC3)C(O)C2O1` (stereo not given), the growth inhibition is -36.1%.

`COc1ccc(NC(=O)N(C)Cc2ccccc2Cl)cc1`: the growth inhibition was -12.6%.

Turning to `[N-]=[N+]=CC(=O)CCN1C(=O)c2ccccc2C1=O`, the growth inhibition is -3.85%.

For `CSc1ccc(NC(=O)Nc2ccccc2C(F)(F)F)cc1`, the growth inhibition was -9.85%.

On to `CCOC(OCC)C(C)(C)OC=O`, for which the growth inhibition is 24.2%.
